An excerpt weighted towards active compounds, which were near 2.1% of everything screened.
HIV Env fusion = inhibitors of HIV-1 Env-driven cell-cell fusion, primary screen, HeLa-JRFL effector, CEM21 target cells, luciferase; inhibition, % at 12.3 µM; 1.1% of 360,000 active; AID 651610, 2012;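 active = mean replicate inhibition score of at least 50 and every replicate individually at or above 50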;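 also: 0% = plate neutral controls and 100% = maraviroc near 300 nM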
NR2F2 inh = NR2F2 transcriptional activity inhibitors, primary screen, cell-based, luciferase reporter, HEK293T, luminescence. 0.7% of 370,000 active. COUP transcription factor 2 (Homo sapiens), P24468. HEK293T NGFI-A luciferase reporter. inhibition, % at 8.6 µM;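 active = inhibition above a per-plate cutoff, mean inhibition of test wells between control levels plus 3 SD, cut at about 38% in these data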;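 also: cells cotransfected with COUP-TFII expression vector driving the NGFI-A reporter; 0% = median of COUP-TF2 test wells and 100% = reporter-only cells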
Target sequence (P24468 whole entry, looked up): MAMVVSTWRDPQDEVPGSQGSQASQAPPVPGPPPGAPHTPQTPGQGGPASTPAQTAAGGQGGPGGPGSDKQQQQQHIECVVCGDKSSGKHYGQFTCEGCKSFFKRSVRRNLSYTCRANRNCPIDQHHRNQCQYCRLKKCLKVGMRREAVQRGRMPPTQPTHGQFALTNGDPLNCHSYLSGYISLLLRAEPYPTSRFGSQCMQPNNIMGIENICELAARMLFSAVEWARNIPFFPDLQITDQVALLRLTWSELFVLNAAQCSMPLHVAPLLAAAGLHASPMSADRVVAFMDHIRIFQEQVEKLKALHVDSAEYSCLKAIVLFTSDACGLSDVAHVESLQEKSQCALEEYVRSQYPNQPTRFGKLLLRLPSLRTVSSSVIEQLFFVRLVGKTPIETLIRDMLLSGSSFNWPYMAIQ
Gli-Sufu block = Gli-Sufu pathway antagonists, primary screen, luciferase luminescence, Sufu-KO-LIGHT cells, uHTS; inhibition, % at 5 µM; Sufu-KO-LIGHT fibroblasts, Gli luciferase reporter luminescence; 0.74% of 340,000 active; AID 588413, 2011;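 active = inhibition above about 55%, limit read from the data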;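 also: 0% = DMSO-treated cells and 100% = wells with medium but no cells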
GalR3 antagonist = GalR3 antagonists in HEK293 cells, primary screen, cell-based, fluorescence readout. Galanin receptor type 3 (Homo sapiens), O60755. HEK293 GalR3-CNG cAMP membrane potential fluorescence; galR3 body fused to GalR1 C-terminus. inhibition, % at 3 µM. 0.44% of 360,000 active. AID 651719, 2012;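 active = inhibition above the screen-wide average plus 3 SD, cut at about 13% in these data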;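 also: forskolin and galanin both at EC90 stimulate the cells; cAMP rise reported by CNG channel membrane potential dye signal; 0% = forskolin plus galanin with DMSO and 100% = forskolin alone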
aDG glyco act = activators of alpha-DG glycosylation, primary screen, uHTS, Pro5-aDG cells, AlphaScreen. alpha-DG glycosylation AlphaScreen (IIH6); 0% Pro5, 100% B10-LARGE cell signal. activation, % at 10 µM. 0.22% of 360,000 active;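 active = activation of at least 8% versus controls, or a plate z-score of at least 8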;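 also: Pro5 are CHO cells carrying HIG-tagged alpha-DG that lacks glycosylation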
Gli antag conf = Gli-SUFU pathway antagonists, confirmation, single concentration, luciferase luminescence, Sufu-KO-LIGHT cells. shares compounds with Gli-Sufu block. Gli luciferase reporter. inhibition, % at 5 µM. 40% of 2,500 active. AID 602428, 2012;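 active = mean inhibition at 5 µM reaching about 45%, limit read from the data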;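 also: plate controls were DMSO-treated cells for no effect and wells lacking cells for full effect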
SufuKO cytotox = cytotoxicity in Sufu-KO-LIGHT cells, confirmation, cytotoxicity control for Gli-SUFU antagonist project, cell-based, ATP luminescence, single concentration. shares compounds with Gli-Sufu block. cytotoxicity, % at 5 µM. 32% of 2,500 active. AID 651994, 2013;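 active = mean cytotoxicity at 5 µM above about 25%, limit read from the data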;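 also: cells exposed to compound overnight for roughly 16 to 18 hours; plate controls were DMSO wells with cells for no effect and medium without cells for full effect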
Wnt3a cs = Wnt3a reporter signal inhibition, confirmation, counter-screen for Gli-SUFU antagonist project, Wnt-LIGHT cells, luminescence, single concentration; shares compounds with Gli-Sufu block; Wnt3a-driven luciferase reporter; inhibition, % at 6.25 µM; 20% of 2,500 active; AID 651995, 2013;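 active = mean inhibition above about 25%, limit read from the data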
aDG conf = alpha-DG glycosylation enhancers, retest, confirmation, single concentration, Pro5-aDG cells; shares compounds with aDG glyco act; IIH6 AlphaLISA; scaled to LARGE-overexpressing B10 cells as 100%; activation, % at 10 µM (by protocol); 17% of 600 active;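 active = activation of at least 7% in one or more replicates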;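 also: cells exposed to compound for two days before detection; 0% = DMSO-treated Pro5 cells and 100% = DMSO-treated B10-LARGE cells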
GalR3 antag conf = GalR3 antagonist hit confirmation, cell-based, fluorescence, triplicate; inhibition, % at 3 µM; HEK293 GalR3 CNG cAMP biosensor, membrane potential fluorescence; galR3 fused to GalR1 carboxy tail; challenged with forskolin and galanin at EC90; 59% of 1,600 active; shares compounds with GalR3 antagonist;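 active = inhibition above the primary screen's cutoff, the mean inhibition of all screened compounds plus 3 SD, cut at about 13% in these data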;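 also: 0% = forskolin plus galanin and 100% = forskolin alone with DMSO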
HEK-CNG parental = nonspecific cAMP agonists in parental HEK-CNG cells, counter-screen for GalR3 antagonist project, cell-based, fluorescence, high throughput. shares compounds with GalR3 antagonist. HEK293-CNG parental cells, cAMP membrane potential fluorescence; normalised: DMSO wells 0%, forskolin wells 100%. activation, % at 3 µM. 10% of 1,600 active. AID 652268, 2013; in the data active = activation above about 1.3%
VP16 Luc counter = Gal4-VP16 luciferase reporter inhibitors, counter-screen for COUP-TFII antagonist project, cell-based, luminescence, HEK293; shares compounds with NR2F2 inh; inhibition, % at 8.5 µM; 25% of 2,500 active; AID 687007, 2013; in the data active = inhibition above about 13%
COUP-TFII conf = NR2F2 transcriptional activity inhibitors, confirmation, cell-based, luciferase reporter, HEK293, triplicate; inhibition, % at 8.5 µM; 45% of 2,500 active; HEK293 NGFI-A luciferase reporter, luminescence; shares compounds with NR2F2 inh;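 active = mean inhibition over three repeats above a set limit taken from the earlier primary screen, cut at about 38% in these data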;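 also: 100% = cells given the luciferase reporter alone without the COUP-TF2 vector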
An asterisk follows results filed as active; ? = inconclusive; · = no result shown; [ ] = dose if it differs, or a comment.

SMILES	HIV Env fusion	NR2F2 inh	Gli-Sufu block	GalR3 antagonist	aDG glyco act	Gli antag conf	SufuKO cytotox	Wnt3a cs	VP16 Luc counter	COUP-TFII conf	others
CCN(CC)S(=O)(=O)c1cccc(NC(=O)/C=C/c2ccc([N+](=O)[O-])cc2)c1	19	17	-1	-12	0	·	·	·	·	·
COc1cc2cc(C(=O)NCCc3c[nH]c4ccccc34)c(N)nc2cc1OC	25	36	·	-2	0	·	·	·	·	·
COc1ccc(C2=Nn3c([n+](C)c4ccccc43)SC2)cc1	30	73*	81*	-3	0	86*	17	40*	10	65*
c1ccc(CC2CCN(c3ncnc4sccc34)CC2)cc1	31	55*	66*	70*	2	70*	33*	35*	-10	53*	GalR3 antag conf=88*;HEK-CNG parental=1
COc1ccc(NC(=O)Nc2ccc3c(c2)C(=O)N([C@H](C)CO)C[C@H](C)[C@H](CN(C)S(=O)(=O)c2ccc(C)cc2)OCCCC[C@@H](C)O3)cc1	6[16.7 µM]	·	·	·	·	·	·	·	·	·
Cc1nnsc1C(=O)NC1CCCc2c1cnn2-c1ccc(F)cc1F (configuration not stated)	·	64*	65*	105*	6	56*	13	-4	2	66*	GalR3 antag conf=103*;HEK-CNG parental=0
O=C(c1ccc(CSc2nc3ccncc3[nH]2)cc1)N1CCN(c2cccc(Cl)c2)CC1	?	78*	58*	·	1	67*	42*	8	12	51*
CC(=O)c1c(C)[nH]c(C(=O)OCC(=O)Nc2ccc(Cl)cc2[N+](=O)[O-])c1C	·	63*	75*	71*	8.4*	75*	31*	24	5	60*	aDG conf=1
N=c1c2c(n(Cc3ccc(Cl)cc3)c3c1CCC3)CCC2	·	67*	80*	-6	0	82*	25*	48*	4	46*
CCN(CC)S(=O)(=O)c1cccc(NC(=O)CNc2cccc(S(=O)(=O)N3CCCC3)c2)c1	·	64*	73*	104*	2	75*	38*	21	6	65*	GalR3 antag conf=113*;HEK-CNG parental=0
Cc1cc(Cl)ccc1OCC(=O)NCCCN1CCOCC1	·	2	2	-3	0	·	·	·	·	·
COc1ccc(CNc2cc(C)nc3ncnn23)c(OC)c1	·	65*	52	-5	2	46*	14	25	-5	35
CCC1=C(CC2NCCc3ccccc32)CC2c3cc(OC)c(OC)cc3CCN2C1 (configuration not stated)	-410	67*	53	-6	0	60*	5	85*	-13	54*
CC(=O)N(C)C[C@@H]1Oc2ncc(-c3ccc(C)cc3)cc2C(=O)N([C@H](C)CO)C[C@@H]1C	8[16.7 µM]	·	·	·	·	·	·	·	·	·
CC12CCC(=O)C=C1CCC1C2CCC2(C)C(c3csc(N)n3)CCC12 (configuration not stated)	-1	57*	58*	3	7.0*	62*	40*	46*	9	45*	aDG conf=3
COc1ccc(S(=O)(=O)N(C)C[C@H]2OCCCC[C@@H](C)Oc3ccc(NC(=O)Nc4ccc5c(c4)OCO5)cc3C(=O)N([C@@H](C)CO)C[C@H]2C)cc1	1[16.7 µM]	·	·	·	·	·	·	·	·	·
O=S(=O)(Nc1cccnc1Cl)c1ccc(F)cc1	-13	-14	-13	-5	0	·	·	·	·	·
COc1ccc(N2CCN(C(=O)CNC(=O)c3ccc4ccccc4c3)CC2)cc1	6	-1	3	-6	0	·	·	·	·	·
N#Cc1ccccc1COC(=O)c1cc(S(=O)(=O)N2CCOCC2)ccc1F	-34	-4	·	0	0	·	·	·	·	·
O=C(c1cccc(S(=O)(=O)N2CCN(c3ccc(F)cc3)CC2)c1)N1CCCC(C(F)(F)F)C1 (configuration not stated)	·	63*	57*	99*	2	62*	34*	7	-4	45*	GalR3 antag conf=95*;HEK-CNG parental=-1
Cc1ccc(S(=O)(=O)CC2CSc3nc4ccccc4n32)cc1 (configuration not stated)	·	67*	72*	-11	5	70*	18	47*	9	64*
CCNc1ccc(S(=O)(=O)NCCN(C)C)cc1[N+](=O)[O-]	-4	-9	6	5	0	·	·	·	·	·
Cc1ccc(C2CC(C(F)(F)F)n3nc(C(=O)NCc4c(C)nn(C)c4C)c(Cl)c3N2)cc1 (configuration not stated)	?	45*	54	-3	1	54*	32*	11	0	23
C[C@@H]1CN([C@H](C)CO)C(=O)c2cc(N(C)C)ccc2O[C@@H]1CN(C)C(=O)Nc1ccc(F)cc1	-5[16.7 µM]	·	·	·	·	·	·	·	·	·
Cc1ccc(C#CC[N+]2(CC#Cc3ccc(C)cc3)CCCCC2)cc1	30	45*	88*	-3	0	89*	39*	-7	13*	36

Screening results from PubChem.
